Our source for the composite z-score and z-score values is PubChem BioAssay.

Assay [1] can be described thus: small molecules captured by biotinylated probe aFSTL3 – biochemical, small-molecule microarray, fluorescence 635/667, stem cell growth factor project, primary screen (AID 1064).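 Also: measures binding of the biotinylated anti-FSTL3 antibody to printed compounds.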 The settings on record: higher = more signal.
A short description of assay [2]: binders from COS7 lysate, DM2A8 probe, primary screen, torsin A project, cell lysate, small-molecule microarray, fluorescence 635/667 (AID 1065). To be noted: higher = more signal, COS7 lysate expressing mutant human TOR1A.
A short description of assay [3]: small molecules captured by biotinylated probe aFGF2 – biochemical, small-molecule microarray, fluorescence 635/667, stem cell growth factor project, primary screen (AID 1067).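 Also: measures binding of biotinylated aFGF2 protein to printed compounds on slides; z-score merges feature fluorescence and signal-to-noise across triplicate slides.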 To be noted: higher = more signal.
A short description of assay [4]: small molecules captured by biotinylated probe aFGF10 – biochemical, small-molecule microarray, fluorescence 635/667, stem cell growth factor project, primary screen (AID 1071).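 Also: score merges 667 nm spot intensity and signal to noise from triplicate slides.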 The settings on record: higher = more signal.
Assay [5] deals with Neurogenic locus notch homolog protein 2 (Homo sapiens) (UniProt Q04721). Description: small molecules binding Notch2 protein – biochemical, small-molecule microarray, 635 nm fluorescence, stem cell growth factors, primary screen (AID 1073). The settings on record: higher = more signal.
Assay [6] concerns the target Pro-neuregulin-1, membrane-bound isoform (Homo sapiens) (UniProt Q02297). In words: small molecules binding neuregulin-1 protein – biochemical, small-molecule microarray, fluorescence 635/667, psychiatric disease protein project, primary screen (AID 1075).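 Also: score combines 667 nm spot fluorescence with signal to noise.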 To be noted: NRG1 binding, 635 nm fluorescence, higher = more signal.
Assay [7] concerns Neuregulin-1 EGF-like domain. Description: small molecules binding NRG1 EGF domain – biochemical, small-molecule microarray, 635 nm fluorescence, primary screen (AID 1081).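 Also: binding of the protein to compounds printed on small-molecule microarray slides.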 To be noted: higher = more signal.
Assay [8] can be described thus: FRG1 expression reporter modulators in myotubes – cell-based, C2C12 myotubes, firefly/Renilla luciferase, luminescence, FRG1 inhibition for FSHD, primary screen (AID 1084). To be noted: FRG1 promoter luciferase, higher = more signal, called active from +8 up or from −8 down.
A short description of assay [9]: small molecules captured by biotinylated probe aFST – biochemical, small-molecule microarray, fluorescence 635/667, stem cell growth factor project, primary screen (AID 1086).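 Also: score merges 667 nm fluorescence with signal-to-noise of each printed compound spot.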 To be noted: higher = more signal.
A short description of assay [10]: binders of probe aHhip on microarray, primary screen, stem cell growth factor project, biochemical, small-molecule microarray, fluorescence 635/667 (AID 1087).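 Also: score merges spot fluorescence at 667nm with spot signal to noise ratio.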 The settings on record: higher = more signal.
For assay [11], the system named is PRMT1 (protein arginine N-methyltransferase 1). Description: small molecules binding arginine methyltransferase PRMT1 – biochemical, small-molecule microarray, 635 nm fluorescence, primary screen (AID 1088).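 Also: binding of Prmt1 protein to compounds spotted on small-molecule microarray slides.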 The settings on record: higher = more signal.
Assay [12] can be described thus: growth effects on S. cerevisiae YJM789 – YJM789 clinical isolate, OD600, 24 h, basal, primary screen (AID 1089).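 Also: growth of clinical yeast isolate S. cerevisiae YJM 789 seeded 1000 cells per well; test concentration not given here.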 The settings on record: higher = more signal, called active from +8 up or from −8 down.
A short description of assay [13]: S. pombe growth modifiers, basal conditions – strain 972, OD600, 24 h, no modulator, primary screen (AID 1090).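 Also: basal condition with compound alone and no growth modifier present; test concentration not given here.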 To be noted: S. pombe 972 growth, higher = more signal, called active from +8 up or from −8 down.
Assay [14] in a line: budding yeast growth modifiers under rapamycin – strain BY4716, OD600, 96 h, primary screen (AID 1091). Also: test concentration not given here. The settings on record: S. cerevisiae BY4716 + rapamycin, higher = more signal, called active from +8 up or from −8 down.
Assay [15] deals with Torsin-1A-interacting protein 2 (Homo sapiens) (UniProt Q8NFQ8). Description: small molecules binding lysate-expressed LULL1 – cell lysate, human LULL1 lysate, 635/667 nm fluorescence, primary screen (AID 1092).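 Also: probe is lysate of COS7 cells overexpressing human LULL1; score merges per-feature 667 nm fluorescence with signal-to-noise.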 To be noted: small-molecule microarray, hLULL1 lysate binding, 635 nm fluorescence; higher = more signal.
The nature of assay [16]: optical density change of DRC41 E. coli – strain DRC41, OD650, 24 h, E. coli filamentation project, primary screen (AID 1093).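 Also: MC1000 strain lacking acrAB efflux and sulA so SOS filamentation is blocked; test concentration not given here.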 To be noted: E. coli DRC41 growth, higher = more signal, called active from +8 up or from −8 down.
Assay [17] is described as follows: probe aLefty2 binding to arrayed compounds – biochemical, biotinylated probe, 635/667 nm fluorescence, primary screen (AID 1094).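 Also: score merges spot fluorescence near 667 nm with spot signal-to-noise ratio.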 To be noted: small-molecule microarray, higher = more signal.
The subject of assay [18] is Noggin (protein binding on small-molecule microarray). In words: small molecules binding Noggin protein – biochemical, 635/667 nm fluorescence, primary screen (AID 1095).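 Also: score merges 667 nm feature fluorescence with signal to noise over triplicate slides.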 To be noted: 635 nm fluorescence, higher = more signal.
Assay [19] addresses Neurogenic locus notch homolog protein 3 (Homo sapiens) (UniProt Q9UM47). Description: small molecules binding NOTCH3 protein – biochemical, 635/667 nm fluorescence, primary screen (AID 1096). To be noted: small-molecule microarray, 635 nm fluorescence, higher = more signal.
Assay [20] can be described thus: probe aEGFR binding to arrayed compounds – biochemical, biotinylated probe, 635/667 nm fluorescence, primary screen (AID 1097).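 Also: probe is a biotinylated anti-EGFR antibody binding compounds printed on slides; score combines fluorescence near 667 nm and signal to noise of each spot.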 To be noted: small-molecule microarray, higher = more signal.

The source made the active and inactive calls.

Chain of Torsin-1A-interacting protein 2 (Homo sapiens) (Q8NFQ8 whole entry, looked up): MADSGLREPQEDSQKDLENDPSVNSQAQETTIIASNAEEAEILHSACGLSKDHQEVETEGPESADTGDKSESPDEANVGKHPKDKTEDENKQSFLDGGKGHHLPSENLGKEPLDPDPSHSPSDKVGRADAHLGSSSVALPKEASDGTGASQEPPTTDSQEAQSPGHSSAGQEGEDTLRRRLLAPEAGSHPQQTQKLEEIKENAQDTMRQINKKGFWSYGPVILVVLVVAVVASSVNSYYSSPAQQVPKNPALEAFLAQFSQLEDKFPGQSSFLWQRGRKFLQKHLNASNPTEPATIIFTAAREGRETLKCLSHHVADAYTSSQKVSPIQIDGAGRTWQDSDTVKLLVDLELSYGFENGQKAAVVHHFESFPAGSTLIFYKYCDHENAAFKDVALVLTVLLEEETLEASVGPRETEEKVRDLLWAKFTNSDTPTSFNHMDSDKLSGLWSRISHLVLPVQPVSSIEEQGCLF
Chain of Neurogenic locus notch homolog protein 2 (Homo sapiens) (Q04721 whole entry, looked up, canonical isoform): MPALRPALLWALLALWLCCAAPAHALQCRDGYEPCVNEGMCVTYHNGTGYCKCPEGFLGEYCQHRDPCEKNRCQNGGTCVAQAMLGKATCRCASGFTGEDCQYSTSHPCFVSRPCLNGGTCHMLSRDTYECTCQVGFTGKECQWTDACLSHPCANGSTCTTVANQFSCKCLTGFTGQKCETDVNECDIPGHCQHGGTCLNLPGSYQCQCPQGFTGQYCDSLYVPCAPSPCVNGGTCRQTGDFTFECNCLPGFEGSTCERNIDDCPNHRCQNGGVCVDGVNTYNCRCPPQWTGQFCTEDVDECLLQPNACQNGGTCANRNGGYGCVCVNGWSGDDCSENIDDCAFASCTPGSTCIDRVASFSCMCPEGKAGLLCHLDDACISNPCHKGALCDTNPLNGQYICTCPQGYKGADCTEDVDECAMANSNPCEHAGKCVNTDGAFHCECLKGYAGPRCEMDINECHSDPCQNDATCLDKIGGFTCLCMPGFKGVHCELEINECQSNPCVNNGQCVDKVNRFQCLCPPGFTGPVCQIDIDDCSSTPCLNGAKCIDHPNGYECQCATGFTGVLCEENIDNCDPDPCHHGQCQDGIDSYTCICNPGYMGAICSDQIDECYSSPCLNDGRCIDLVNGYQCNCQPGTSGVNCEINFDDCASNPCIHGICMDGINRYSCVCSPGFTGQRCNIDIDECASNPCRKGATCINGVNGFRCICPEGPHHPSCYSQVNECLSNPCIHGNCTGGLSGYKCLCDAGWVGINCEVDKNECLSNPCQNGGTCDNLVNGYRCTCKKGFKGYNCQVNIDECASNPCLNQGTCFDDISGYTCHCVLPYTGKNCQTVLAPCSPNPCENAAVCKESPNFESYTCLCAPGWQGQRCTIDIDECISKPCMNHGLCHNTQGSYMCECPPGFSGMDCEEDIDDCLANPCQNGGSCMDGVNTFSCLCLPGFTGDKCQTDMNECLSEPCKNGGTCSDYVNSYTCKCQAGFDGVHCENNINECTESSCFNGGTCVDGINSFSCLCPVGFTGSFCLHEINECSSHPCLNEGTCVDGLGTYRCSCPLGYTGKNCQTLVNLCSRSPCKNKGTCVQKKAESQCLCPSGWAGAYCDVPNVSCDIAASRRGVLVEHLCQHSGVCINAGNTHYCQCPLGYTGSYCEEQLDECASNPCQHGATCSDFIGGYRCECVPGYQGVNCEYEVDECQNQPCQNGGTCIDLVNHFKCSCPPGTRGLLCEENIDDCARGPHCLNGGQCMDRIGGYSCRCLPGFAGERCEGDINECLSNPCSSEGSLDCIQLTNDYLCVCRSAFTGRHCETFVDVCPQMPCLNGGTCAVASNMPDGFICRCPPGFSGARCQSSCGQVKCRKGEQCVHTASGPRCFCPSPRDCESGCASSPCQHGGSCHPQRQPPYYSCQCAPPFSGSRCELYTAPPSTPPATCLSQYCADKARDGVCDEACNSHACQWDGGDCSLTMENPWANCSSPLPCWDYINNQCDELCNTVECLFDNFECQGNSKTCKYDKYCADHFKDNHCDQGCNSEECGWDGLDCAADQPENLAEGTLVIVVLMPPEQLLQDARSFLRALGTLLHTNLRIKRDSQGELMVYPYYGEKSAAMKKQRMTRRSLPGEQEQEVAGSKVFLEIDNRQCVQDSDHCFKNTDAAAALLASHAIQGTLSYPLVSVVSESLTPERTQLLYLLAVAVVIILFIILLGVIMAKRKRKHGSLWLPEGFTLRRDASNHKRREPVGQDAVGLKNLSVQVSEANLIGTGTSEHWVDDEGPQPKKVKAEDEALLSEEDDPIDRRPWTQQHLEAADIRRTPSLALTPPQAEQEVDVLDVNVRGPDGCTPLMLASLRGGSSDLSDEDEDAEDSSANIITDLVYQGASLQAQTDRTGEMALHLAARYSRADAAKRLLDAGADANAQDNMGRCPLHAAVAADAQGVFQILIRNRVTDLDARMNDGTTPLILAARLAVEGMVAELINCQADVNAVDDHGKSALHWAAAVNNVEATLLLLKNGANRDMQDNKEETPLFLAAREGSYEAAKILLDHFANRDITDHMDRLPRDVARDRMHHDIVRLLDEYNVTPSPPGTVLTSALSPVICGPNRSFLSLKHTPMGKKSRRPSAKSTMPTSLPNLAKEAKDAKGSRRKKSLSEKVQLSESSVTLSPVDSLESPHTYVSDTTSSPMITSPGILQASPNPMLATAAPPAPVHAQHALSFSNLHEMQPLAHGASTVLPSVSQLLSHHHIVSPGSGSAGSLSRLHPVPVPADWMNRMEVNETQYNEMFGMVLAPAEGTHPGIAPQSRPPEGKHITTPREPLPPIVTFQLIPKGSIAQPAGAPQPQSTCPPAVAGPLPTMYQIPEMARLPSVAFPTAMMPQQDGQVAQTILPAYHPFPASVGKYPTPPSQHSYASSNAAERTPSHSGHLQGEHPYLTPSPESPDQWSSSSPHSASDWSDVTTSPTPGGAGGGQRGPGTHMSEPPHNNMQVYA
Chain of Pro-neuregulin-1, membrane-bound isoform (Homo sapiens) (Q02297 whole entry, looked up, the tested form may be a part, canonical isoform): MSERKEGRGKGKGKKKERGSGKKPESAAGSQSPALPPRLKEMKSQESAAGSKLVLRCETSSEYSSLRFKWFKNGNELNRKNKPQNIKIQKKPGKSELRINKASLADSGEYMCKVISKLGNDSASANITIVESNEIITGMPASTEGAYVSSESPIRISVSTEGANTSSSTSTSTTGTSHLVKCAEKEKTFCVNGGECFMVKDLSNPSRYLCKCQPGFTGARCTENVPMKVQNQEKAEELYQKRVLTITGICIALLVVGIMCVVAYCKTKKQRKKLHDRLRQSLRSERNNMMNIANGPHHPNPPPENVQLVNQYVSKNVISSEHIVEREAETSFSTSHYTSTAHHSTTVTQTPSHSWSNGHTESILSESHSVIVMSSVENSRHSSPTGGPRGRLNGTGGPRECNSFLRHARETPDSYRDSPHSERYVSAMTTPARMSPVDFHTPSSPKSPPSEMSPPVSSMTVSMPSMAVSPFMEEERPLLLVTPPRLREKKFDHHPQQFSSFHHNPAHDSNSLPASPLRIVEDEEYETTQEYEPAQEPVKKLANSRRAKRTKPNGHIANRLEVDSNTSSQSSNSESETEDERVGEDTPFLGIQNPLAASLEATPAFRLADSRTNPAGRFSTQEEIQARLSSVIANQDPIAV

Turning to `COc1ccc(C#Cc2ccc3c(c2)[C@]2(C(=O)N3)[C@H](c3ccccc3OCCO)N3[C@H](c4ccccc4)[C@H](c4ccccc4)OC(=O)[C@H]3[C@@H]2C(=O)NC[C@H](O)c2ccccc2)cc1`, the composite z-score in assay [1] was -0.38; in assay [2] it was 0.203; in [3], -0.0628; in [4], 0.146; in assay [5] it was 1; in [6], 0.698. Further, the composite z-score was 1.27 in assay [7]; 0.469 in assay [9]; 0.21 in assay [10]; 1.54 in assay [11]; 3 in assay [15]; -0.0168 in [17]. Moreover, the composite z-score in [18] was 1.58; in assay [19] it was 1.08; in assay [20] it was 0.095. In addition, the z-score is 0.621 (inactive) in [8]; 2.42 (inactive) in [12]; 2.18 (inactive) in assay [13]; 2.92 (inactive) in [14]; 2.11 (inactive) in [16].
For the compound `COc1ccc(CCNC(=O)[C@@H]2c3ccccc3C(=O)N(C(C)C)[C@H]2c2ccc(CO)cc2)cc1`, the composite z-score in assay [1] is 1.42; in assay [2] it was -0.489; in assay [3], -0.142; in [4], -0.92; in assay [5] it was -1.48; in assay [6], 0.0203. The composite z-score is 0.209 in assay [7]; -0.36 in [9]; -0.379 in assay [10]; -0.592 in assay [11]; 2.05 in [15]; 0.0129 in assay [17]. The composite z-score in assay [18] was -1.3; in assay [19] it was -2.01; in [20], -0.238. Also, the z-score is -1.15 (inactive) in assay [8]; 0.342 (inactive) in assay [12]; -0.264 (inactive) in [13]; -0.0884 (inactive) in assay [14]; 1.39 (inactive) in [16].
`CN1C(=O)C2CC=C(C3=CCO[C@@H]3[C@H]3CCCN3S(=O)(=O)c3ccccc3[N+](=O)[O-])CC2C1=O` (stereo not given in full): the composite z-score is 0.895 in assay [1]; -0.216 in assay [2]; -0.166 in assay [3]; 0.114 in assay [4]; -0.456 in assay [5]; 0.789 in [6]. Further, the composite z-score was -0.132 in assay [7]; 0.0699 in [9]; 0.0373 in assay [10]; 0.0659 in assay [11]; 0.283 in [15]; -0.203 in assay [17]. In addition, the composite z-score in [18] was -0.194; in assay [19], 0.01; in assay [20], -0.171. Besides, the z-score in [8] was -0.869 (inactive); in [12] it was -0.0649 (inactive); in [13] it was -0.706 (inactive); in assay [14] it was -0.0153 (inactive); in [16], -0.66 (inactive).
`COC(=O)[C@@]1(Cc2ccc(F)cc2)[C@H]2c3cc(C(=O)N(C)C)n(Cc4ccc(C(F)(F)F)nc4)c3C[C@H]2CN1C(=O)c1ccccc1`: the composite z-score in assay [1] is 1.5; in assay [2], 0.474; in assay [3], 0.0642; in assay [4], 0.69; in [5], 1.74; in assay [6] it was 2.03. Also, the composite z-score amounted to 1.18 in assay [7]; 1.97 in assay [9]; 0.264 in [10]; 1.32 in assay [11]; 3.71 in assay [15]; 0.317 in [17]. The composite z-score was 0.108 in [18], 1.02 in assay [19] and 0.379 in assay [20]. Also, the z-score was -0.909 (inactive) in assay [8]; 0.538 (inactive) in assay [12]; 0.909 (inactive) in assay [13]; 4.36 (inactive) in assay [14]; -0.366 (inactive) in [16].
For the compound `[N-]=[N+]=NCc1ccccc1C[C@]1(C(=O)N2CCCCC2)COC(c2ccc(OCCCO)cc2)=N1`, the composite z-score in assay [1] is 0.438; in assay [2], 0.184; in assay [3], -0.0151; in [4] it was 1.01; in [5], 0.207; in [6], 1.13. The composite z-score was 0.996 in assay [7]; 1.68 in assay [9]; 2.35 in assay [10]; 1.57 in assay [11]; 1.55 in assay [15]; 0.346 in [17]. Also, the composite z-score in assay [18] amounted to 0.683; in [19], 0.202; in assay [20], 0.306. Besides, the z-score is -4.13 (inactive) in [8]; 0.504 (inactive) in assay [12]; -1.92 (inactive) in assay [13]; 34.8 (active) in assay [14]; 3.43 (inactive) in [16].
`COC(=O)[C@@]1(Cc2ccc(F)cc2)[C@H]2c3cc(C(=O)N4CCCC4)n(Cc4ccc(C(F)(F)F)nc4)c3C[C@H]2CN1C(=O)c1ccccc1`: the composite z-score in assay [1] is 0.581; in [2] it was -0.0219; in assay [3], 0.16; in [4], 0.0812; in assay [5] it was 1.74; in [6], 2.1. Further, the composite z-score was 0.92 in [7]; 2.25 in assay [9]; -0.0799 in assay [10]; 0.428 in [11]; 2.29 in assay [15]; 0.67 in assay [17]. The values for the composite z-score in assay [18], in assay [19] and in assay [20] were 0.373, 1.03 and 0.188, respectively. For the same compound, the z-score in [8] is 2 (inactive); in [12] it was -0.368 (inactive); in [13] it was 1.17 (inactive); in [14], 3.82 (inactive); in [16] it was -0.293 (inactive).
